Results filed as inconclusive are left out. The source made the active and inactive calls. Unless noted, calls follow the shape of the full dose curve.
Legend:
[1] = Nuclear factor erythroid 2-related factor 2/antioxidant responsive element (Nrf2/ARE) small molecule agonists: qHTS cell viability counter screen in human keratinocytes (AID 1919968; active = well fitted curve in the direction sought with a large enough effect in the repeat runs; an effect the other way counts as inactive or inconclusive; also: nearly all actives have a fitted effect of over 55% in size)
How it was run: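 In human HaCaT keratinocytes stably expressing an ARE-driven luciferase, compound exposure lasted 23 h at 37 C under 5% CO2. Viable cells are quantified with a protease-based fluorogenic reagent (CellTiter-Fluor) read 1 h after addition.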

[2] = Nuclear factor erythroid 2-related factor 2/antioxidant responsive element (Nrf2/ARE) small molecule agonists: luciferase reporter gene qHTS assay in human keratinocytes (AID 1919969); also: nearly all actives have a fitted effect of over 35% in size
[3] = target: Gonadotropin-releasing hormone receptor (Homo sapiens) (UniProt P30968); experiment: Human gonadotropin-releasing hormone receptor (GnRHR) small molecule agonists, calcium flux assay in GnRHR-HEK293 cells (AID 1920063); also: nearly all actives have a fitted effect of over 35% in size
Chain of Gonadotropin-releasing hormone receptor (Homo sapiens) (P30968 whole entry, looked up): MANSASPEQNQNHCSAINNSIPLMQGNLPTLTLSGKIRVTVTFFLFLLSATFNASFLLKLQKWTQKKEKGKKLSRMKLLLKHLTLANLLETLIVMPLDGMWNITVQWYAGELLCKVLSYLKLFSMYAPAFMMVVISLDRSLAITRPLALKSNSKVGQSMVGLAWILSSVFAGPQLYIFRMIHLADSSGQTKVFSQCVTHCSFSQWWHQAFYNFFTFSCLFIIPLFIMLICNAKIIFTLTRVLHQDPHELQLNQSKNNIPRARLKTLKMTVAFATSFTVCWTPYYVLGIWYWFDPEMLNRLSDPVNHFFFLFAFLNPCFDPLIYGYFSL
How it was run: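 Intracellular calcium rise is the read-out: engineered human GnRHR HEK293 cells, dye-loaded, are exposed to DMSO-dissolved compounds and fluorescence at Ex/Em 480/540 is tracked for 3 min.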

[4] = target: KiSS-1 receptor (Homo sapiens) (UniProt Q969F8); experiment: Human kisspeptin (KISS1R) small molecule agonists, calcium flux assay in KISS1R-HEK293 cells (AID 1920064; active = well fitted curve in the direction sought with a large enough effect in the repeat runs; an effect the other way counts as inactive or inconclusive)
Chain of KiSS-1 receptor (Homo sapiens) (Q969F8 whole entry, looked up): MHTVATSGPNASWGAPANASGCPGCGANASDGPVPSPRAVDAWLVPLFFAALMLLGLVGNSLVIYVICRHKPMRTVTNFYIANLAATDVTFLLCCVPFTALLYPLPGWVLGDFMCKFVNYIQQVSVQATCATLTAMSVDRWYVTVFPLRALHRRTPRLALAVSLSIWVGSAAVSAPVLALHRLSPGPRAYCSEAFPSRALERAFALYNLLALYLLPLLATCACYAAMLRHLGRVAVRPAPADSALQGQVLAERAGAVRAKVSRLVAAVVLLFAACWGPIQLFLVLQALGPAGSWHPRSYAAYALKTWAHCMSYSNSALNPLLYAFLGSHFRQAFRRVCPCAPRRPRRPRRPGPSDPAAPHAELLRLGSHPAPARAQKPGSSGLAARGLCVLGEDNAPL
How it was run: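 Concentration-response testing used 15 concentrations in triplicate on human KISS1R-expressing HEK293 cells. Calcium-dependent fluorescence (Ex/Em 480/540) was followed kinetically for 3 min after compound transfer.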

[5] = G protein-coupled receptor (GPCR) small molecule agonists, calcium flux assay: HEK293 wild type cell line counter screen (AID 1920065)
How it was run: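 Fluorescence intensity signals activation. After overnight (18 h) culture and a 1 h calcium dye load at 37 C, compounds are added by pin tool and the plate read at 480/540 nm for 3 min in 1 s steps.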

[6] = p53 small molecule agonists, cell-based qHTS assay with human liver microsomes (AID 1963577);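 also: p53 response element beta-lactamase reporter cells with liver microsomes plus NADPH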
How it was run: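 Metabolically competent format: test substances, human liver microsomes and NADPH (both 0.5 mg/mL final) incubated with p53RE-bla cells 16 h at 37 C. Beta-lactamase reporter signal then quantified by fluorescence.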

[7] = p53 small molecule agonists, cell-based qHTS assay with rat liver microsomes (AID 1963578)
How it was run: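 Each plate received p53RE-bla cells, then compound, then rat liver microsomes and NADPH (both 0.5 mg/mL final). Plates were held 16 h at 37 C, and beta-lactamase activity was detected with LiveBLAzer over 2 h.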

[8] = p53 small molecule agonists, cell-based qHTS assay with human liver microsomes: qHTS cell viability counter screen (AID 1963579); also: nearly all actives have a fitted effect of over 45% in size
How it was run: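 Tox21 library compounds, delivered from DMSO stocks, were tested on p53RE-bla cells together with 0.5 mg/mL human liver microsomes and 0.5 mg/mL NADPH (final) over 16 h at 37 C; CellTiter-Glo luminescence served as the cytotoxicity measure.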

[9] = p53 small molecule agonists, cell-based qHTS assay with rat liver microsomes: qHTS cell viability counter screen (AID 1963580); also: nearly all actives have a fitted effect of over 45% in size
How it was run: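 Cytotoxicity counter screen: intracellular ATP read by CellTiter-Glo luminescence in the p53 reporter wells. HCT-116 p53RE-bla cells were treated for 16 h at 37 C alongside rat liver microsomes and NADPH, each 0.5 mg/mL final.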

[10] = p53 small molecule agonists, cell-based qHTS assay: qHTS cell viability counter screen (AID 1963581); also: nearly all actives have a fitted effect of over 45% in size
How it was run: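 Luminescence from CellTiter-Glo, reflecting ATP content, serves as the cytotoxicity measure; it is taken after the 2 h reporter substrate step in HCT-116 p53RE-bla cells dosed for 16 h at 37 C.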

[11] = p53 small molecule agonists, cell-based qHTS assay (AID 1963582; active = well fitted activation curve with a large enough effect in the signal ratio in the repeat runs, not every such curve was filed as active; the % refers to the signal ratio)
How it was run: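 After plating, p53RE-bla cells sat 5 h in the incubator; compounds or DMSO vehicle were pinned in; a 16 h incubation at 37 C followed; FRET substrate was added and, 2 h later at RT, fluorescence was measured.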

[12] = target: 5-hydroxytryptamine receptor 2A (Homo sapiens) (UniProt P28223); experiment: 5-hydroxytryptamine receptor 2A (HTR2A) small molecule antagonists, cell-based qHTS assay (AID 1963586); also: nearly all actives have a fitted effect of over 45% in size
Chain of 5-hydroxytryptamine receptor 2A (Homo sapiens) (P28223 whole entry, looked up): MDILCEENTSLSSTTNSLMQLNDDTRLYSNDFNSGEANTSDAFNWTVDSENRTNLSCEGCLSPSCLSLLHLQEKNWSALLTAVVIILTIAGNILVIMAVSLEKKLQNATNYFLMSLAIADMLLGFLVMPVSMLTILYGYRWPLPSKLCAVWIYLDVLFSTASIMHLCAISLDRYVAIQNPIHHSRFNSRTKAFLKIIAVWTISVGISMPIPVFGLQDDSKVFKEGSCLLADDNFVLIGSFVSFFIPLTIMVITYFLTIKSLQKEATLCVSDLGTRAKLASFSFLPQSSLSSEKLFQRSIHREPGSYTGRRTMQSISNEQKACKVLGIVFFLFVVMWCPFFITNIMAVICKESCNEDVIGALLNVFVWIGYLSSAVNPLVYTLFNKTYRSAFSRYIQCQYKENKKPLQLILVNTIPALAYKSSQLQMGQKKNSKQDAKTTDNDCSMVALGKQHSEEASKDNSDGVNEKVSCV
How it was run: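 CHO cells stably expressing human HTR2A were plated for 18 h at 37 C, then loaded with calcium dye for 1 h. Compounds were preincubated 5 min at room temperature before DOI (4 nM solution) was added. Kinetic fluorescence was read for 3 min.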

[13] = target: Muscarinic acetylcholine receptor M1 (Homo sapiens) (UniProt P11229); experiment: Cholinergic receptor muscarinic 1 (CHRM1) small molecule antagonists, cell-based qHTS assay (AID 1963588); also: nearly all actives have a fitted effect of over 40% in size; also: potency is read from the fitted curve at half-maximal effect
Chain of Muscarinic acetylcholine receptor M1 (Homo sapiens) (P11229 whole entry, looked up): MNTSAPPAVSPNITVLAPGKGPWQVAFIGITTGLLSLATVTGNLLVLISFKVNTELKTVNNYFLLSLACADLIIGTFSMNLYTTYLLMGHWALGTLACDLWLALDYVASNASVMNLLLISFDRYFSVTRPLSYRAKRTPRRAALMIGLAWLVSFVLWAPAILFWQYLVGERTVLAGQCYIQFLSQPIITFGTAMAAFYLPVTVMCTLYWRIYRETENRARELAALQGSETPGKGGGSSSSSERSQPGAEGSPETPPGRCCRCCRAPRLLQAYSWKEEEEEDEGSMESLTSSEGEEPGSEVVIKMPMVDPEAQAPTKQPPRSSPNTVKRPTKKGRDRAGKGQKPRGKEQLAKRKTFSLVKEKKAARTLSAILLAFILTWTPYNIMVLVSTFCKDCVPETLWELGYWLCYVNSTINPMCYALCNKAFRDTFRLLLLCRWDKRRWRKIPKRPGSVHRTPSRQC
How it was run: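 Compounds were tested at 15 concentrations in three independent runs. Dye-loaded CHRM1-CHO cells were exposed 5 min at room temperature before stimulation by acetylcholine added at 50nM. Intracellular calcium was read kinetically on FDSS for 3 min.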

[14] = cAMP Responsive Elements (CRE) small molecule agonists, cell-based qHTS assay (AID 1963590)
How it was run: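 Compound exposure lasted 3 h at 37 C/5% CO2 in CRE-bla HEK 293T cells grown in assay medium with 10% dialyzed FBS and 25 mM HEPES. Reporter signal came from LiveBLAzer B/G FRET substrate, 2 h, room temperature.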

[15] = cAMP Responsive Elements (CRE) small molecule antagonists, cell-based qHTS assay (AID 1963591; active = well fitted inhibition curve with a large enough effect in the signal ratio in the repeat runs, not every such curve was filed as active; the % refers to the signal ratio)
How it was run: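 Stimulation used NKH477 at a final 0.25 uM for 3 h in compound-treated CRE-bla HEK293T cells, seeded 18 h beforehand. Reporter activity was measured with LiveBLAzer B/G FRET substrate after 2 h at room temperature.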

[16] = target: Beta-2 adrenergic receptor (Homo sapiens) (UniProt P07550); experiment: Adrenergic beta2 receptor (ADRB2) small molecule antagonists, cell-based qHTS assay (AID 1963592); also: series mostly up to about 92 µM; nearly all actives have a fitted effect of over 50% in size
Chain of Beta-2 adrenergic receptor (Homo sapiens) (P07550 whole entry, looked up): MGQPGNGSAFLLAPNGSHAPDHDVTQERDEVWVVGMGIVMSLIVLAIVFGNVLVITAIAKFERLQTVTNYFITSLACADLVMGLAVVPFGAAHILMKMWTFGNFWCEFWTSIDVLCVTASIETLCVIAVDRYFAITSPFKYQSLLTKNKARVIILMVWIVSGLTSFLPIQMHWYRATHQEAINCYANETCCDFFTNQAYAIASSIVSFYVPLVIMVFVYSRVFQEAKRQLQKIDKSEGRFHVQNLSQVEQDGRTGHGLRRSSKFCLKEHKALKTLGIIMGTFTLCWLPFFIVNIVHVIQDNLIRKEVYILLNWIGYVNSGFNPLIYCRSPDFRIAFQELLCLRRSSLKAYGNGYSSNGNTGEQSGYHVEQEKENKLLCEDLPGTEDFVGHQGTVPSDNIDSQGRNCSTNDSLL
How it was run: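 Assay format: CHO-ADRB2 cells, 18-20hr seeding at 37C/5% CO2, then compound plus 1nM isoproterenol agonist mix for 0.5hr RT. Homogeneous time-resolved fluorescence cAMP detection after 1hr, expressed as 665/615 nm ratio.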

[17] = target: D(2) dopamine receptor (Homo sapiens) (UniProt P14416); experiment: Dopamine D2 receptor (DRD2) small molecule agonists, cell-based qHTS assay (AID 1963594); also: nearly all actives have a fitted effect of over 35% in size
Chain of D(2) dopamine receptor (Homo sapiens) (P14416 whole entry, looked up): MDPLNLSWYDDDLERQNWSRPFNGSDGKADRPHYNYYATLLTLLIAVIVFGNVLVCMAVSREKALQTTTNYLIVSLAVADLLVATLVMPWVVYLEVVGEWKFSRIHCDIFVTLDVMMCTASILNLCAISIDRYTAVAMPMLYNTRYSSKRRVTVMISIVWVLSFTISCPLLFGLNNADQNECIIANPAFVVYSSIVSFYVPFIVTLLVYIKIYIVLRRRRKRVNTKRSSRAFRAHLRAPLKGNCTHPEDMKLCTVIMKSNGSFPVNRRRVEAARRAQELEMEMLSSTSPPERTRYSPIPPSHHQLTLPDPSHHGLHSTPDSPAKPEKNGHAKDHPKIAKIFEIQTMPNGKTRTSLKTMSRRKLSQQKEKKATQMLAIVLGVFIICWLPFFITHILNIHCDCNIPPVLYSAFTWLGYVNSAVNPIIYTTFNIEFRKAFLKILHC
How it was run: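 cAMP accumulation in DRD2-HEK293 cells measured by HTRF after 1 h detection; compounds added 10 min before NKH477 (200nM […]) forskolin-analogue stimulation, 30 min at room temperature, with Ro20-1724 present at 0.1 mM final.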

[18] = target: D(2) dopamine receptor (Homo sapiens) (UniProt P14416); experiment: Dopamine D2 receptor (DRD2) small molecule antagonists, cell-based qHTS assay (AID 1963595; active = well fitted inhibition curve with a large enough effect in the signal ratio in the repeat runs, with a control signal flat; the % refers to the signal ratio)
How it was run: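 Cells were plated and grown for 24 h at 37 °C. Ro20-1724 (0.1 mM final) went in first, then compound for 10 min. NKH477 (200 nM) with quinpirole (12 nM) followed for 30 min at RT, then HTRF detection reagents for 1 h.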

[19] = target: Muscarinic acetylcholine receptor M1 (Homo sapiens) (UniProt P11229); experiment: Cholinergic receptor muscarinic 1 (CHRM1) small molecule agonists, cell-based qHTS assay (AID 1963589); also: nearly all actives have a fitted effect of over 35% in size
How it was run: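 Fluorescent calcium dye reports M1 activation in stably transfected CHO cells. Compounds, 15 concentrations, added after 1 h dye loading at 37 C; kinetic reading at 1 sec intervals.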

[20] = target: 5-hydroxytryptamine receptor 2A (Homo sapiens) (UniProt P28223); experiment: 5-hydroxytryptamine receptor 2A (HTR2A) small molecule agonists, cell-based qHTS assay (AID 1963587); also: nearly all actives have a fitted effect of over 30% in size
How it was run: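 Kinetic calcium-flux fluorescence (2 min, 1 sec intervals) after compound addition in agonist mode. HTR2A-CHO cells were cultured 18 h, then dye-loaded 1 h at 37 C.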

Measured: Potency

COS(=O)(=O)OC
not listed: [19] | [20]
inactive: all other assays above

CC(C)(c1ccccc1)c1cc(-n2nc3ccccc3n2)c(O)c(C(C)(C)c2ccccc2)c1
not listed: [20]
inactive: all other assays above

C[N+]1(C)CCCCC1
not listed: [20]
inactive: all other assays above

Clc1nc(Cl)nc(Nc2ccccc2Cl)n1
not listed: [13] | [14] | [15]
inactive: all other assays above

O=C(NCNC(=O)NC1C(=O)NC(=O)N1CO)NC1C(=O)NC(=O)N1CO (stereo unspecified)
not listed: [13] | [16]
inactive: all other assays above

COC(=O)c1c(C(F)F)nc(C(F)(F)F)c(C2=NCCS2)c1CC(C)C
not listed: [20]
inactive: all other assays above

ClCC1CO1 (stereo unspecified)
not listed: [12] | [18]
inactive: all other assays above

CC(C)=CCN1CC[C@@]2(C)c3cc(O)ccc3C[C@@H]1[C@@H]2C
active: [13] 9.28 µM
not listed: [14] | [20]
inactive: all other assays above

From PubChem BioAssay (Tox21)
